Test results from PubChem BioAssay (NCI).
This is part of a sample that, as a whole, favours compounds with a hit. Of some 83,000 tested, about 20% had one in any assay.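 Testing used 96-well plates and a 48-hour single-concentration exposure. Example: -40 means 40% of the starting cells died.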 A number with no mark means an inactive call. Active and inactive are the calls of the source. The calls were made as follows: active = growth percent below 10; inactive = the rest.

How the values were obtained:
Test in all cases: NCI-60 one-dose screen, 48 h (100 = growth as untreated, 0 = no growth, -100 = all killed)
Settings in all cases: 10 µM unless noted
HCT-15 colon = system: HCT-15 colon
HT29 colon = system: HT29 colon
SNB-75 CNS = system: SNB-75 CNS
SNB-19 CNS = system: SNB-19 CNS
U251 CNS = system: U251 CNS
PC-3 prostate = system: PC-3 prostate
SK-MEL-5 melanoma = system: SK-MEL-5 melanoma
UACC-62 melanoma = system: UACC-62 melanoma
LOX IMVI melanoma = system: LOX IMVI melanoma
SK-MEL-28 melanoma = system: SK-MEL-28 melanoma
SK-MEL-2 melanoma = system: SK-MEL-2 melanoma
EKVX NSCLC = system: EKVX NSCLC
SN12C renal = system: SN12C renal
UO-31 renal = system: UO-31 renal
TK-10 renal = system: TK-10 renal
ACHN renal = system: ACHN renal
CAKI-1 renal = system: CAKI-1 renal
CCRF-CEM leukemia = system: CCRF-CEM leukemia
MOLT-4 leukemia = system: MOLT-4 leukemia

| Compound | growth (HCT-15 colon) | growth (HT29 colon) | growth (SNB-75 CNS) | growth (SNB-19 CNS) | growth (U251 CNS) | growth (PC-3 prostate) | growth (SK-MEL-5 melanoma) | growth (UACC-62 melanoma) | growth (LOX IMVI melanoma) | growth (SK-MEL-28 melanoma) | growth (SK-MEL-2 melanoma) | growth (EKVX NSCLC) | growth (SN12C renal) | growth (UO-31 renal) | growth (TK-10 renal) | growth (ACHN renal) | growth (CAKI-1 renal) | growth (CCRF-CEM leukemia) | growth (MOLT-4 leukemia) |
| --- | --- | --- | --- | --- | --- | --- | --- | --- | --- | --- | --- | --- | --- | --- | --- | --- | --- | --- | --- |
| Cc1c([N+](=O)[O-])cc(C(C)(C)C)cc1[N+](=O)[O-] | 105% | 87.2% | 89.4% | 102% | 95.4% | 95.3% | 99.7% | 103% | 97.2% | 99.2% | 71.5% | 98.6% | 99.7% | 98.7% | 102% | 104% | 98% | 106% | 95.9% |
| COc1ccc(NS(=O)(=O)c2ccc(C)cc2)c([N+](=O)[O-])c1 | 107% | 107% | 105% | 102% | 93.3% | 97.5% | 96.8% | 86% | 95.2% | 107% | 110% | 101% | 88.2% | 86.3% | 99.7% | 95.4% | 98.2% | 97% | 96.3% |
| CC(C)C1C2=C(NCCN1C(=O)Cc1ccccc1)C(C)(C)N(Cc1ccccc1)C2=O (centres undefined) | 95.4% | 109% | 85.3% | 96.8% | 103% | 93.2% | 104% | 92.4% | 101% | 104% | 94.3% | 94.5% | 98.5% | 87.3% | 97.3% | 101% | 84.2% | 111% | 96.8% |
| Nc1nnc(C(=O)c2cnc3n(c2=O)CCCCC3)s1 | 102% | 115% | 85.7% | 102% | 101% | 101% | 98.5% | 93.3% | 89% | 106% | 112% | 98.8% | 95.1% | 86.3% | 102% | 101% | 92.3% | 128% | 97.1% |
| Fc1ccc(C2CC(c3cccc(Nc4ccncc4)c3)=NN2c2ccc(Cl)cc2)cc1 (centres undefined) | 3.49% (active) | 2.11% (active) | 78.4% | 87.5% | 8.99% (active) | 49.4% | 82.8% | 99.6% | -67.1% (active) | 53.4% | 101% | 84.7% | 68.5% | 52.9% | 84.6% | 75.6% | 43.6% | 42.6% | 24% |
| O=C(NNc1nc(Cl)nc(N2CCN(C(c3ccccc3)c3ccccc3)CC2)n1)c1ccccc1 | -60.1% (active) | -78.9% (active) | -26.3% (active) | 32.4% | 27.3% | -46.9% (active) | 79.4% | 3.38% (active) | -88.7% (active) | -6.33% (active) | -27% (active) | 64% | -24.2% (active) | 68.9% | 126% | -39% (active) | -51.9% (active) | -25.1% (active) | -39.2% (active) |
| Cc1ccc(Nc2cc(=S)nc(N)[nH]2)cc1C | 104% | 94.3% | 78.1% | 90.1% | 92.1% | 90.7% | 102% | 89.2% | 105% | 101% | 99.9% | 79% | 92.4% | 81.4% | 144% | 91.2% | 90.5% | 112% | 97.4% |
| CN(C)C(=O)c1cc2cnc(Nc3ccc(-c4csc5c(=O)cc(N6CCOCC6)oc45)cc3)nc2n1C1CCCC1 | -11.4% (active) | -48.6% (active) | -65% (active) | 1.45% (active) | -7.84% (active) | -42% (active) | -98% (active) | -69.6% (active) | -39.3% (active) | -55.9% (active) | -58.6% (active) | -19.5% (active) | 4.35% (active) | -5.39% (active) | -10% (active) | 1.06% (active) | -50.8% (active) | -14.4% (active) | -32% (active) |
| Cc1[nH]c(C(=O)Nc2ccccc2OCc2cccc(C(=O)NCCN)c2)c(Cl)c1Cl | 86.3% | 38.2% | 86.2% | 58.3% | 4.71% (active) | 79.7% | 95.3% | 92.6% | -48.1% (active) | 84.3% | 107% | 89.1% | 58% | 75% | 138% | 101% | 85.6% | 25.1% | 40.3% |
| C=CCn1c(SCC(=O)Nc2ccc(C(=O)/C=C/c3cc(OC)c(OC)c(OC)c3)cc2)nnc1-c1cc(-c2ccc(S(C)(=O)=O)cc2)nc2ccccc12 | 69.7% | 81.3% | 55.7% | 74.1% | 88.3% | 88.8% | 82.7% | 75.5% | 67% | 108% | 103% | 90.9% | 88.5% | 78.4% | 159% | 91.9% | 77.3% | 35% | 56.3% |
| O=C1/C(=C\c2cn(Cc3ccccc3)c3ccc(Br)cc23)c2ccccc2N1c1c(Cl)cccc1Cl | 102% | 101% | 76.4% | 90.9% | 96.4% | 78% | 104% | 98.4% | 88.8% | 107% | 101% | 89.2% | 97.7% | 87.3% | 102% | 104% | 83% | 96.8% | 95.8% |
| CC(=O)N1c2ccccc2NC2=C(C(=O)N(Cc3ccccc3)C2(C)C)C1c1ccco1 (centres undefined) | 15.7% | 9.99% (active) | 16.8% | 23.6% | 24.6% | 29.7% | 7.88% (active) | 21.2% | 25.6% | 57.3% | 16.9% | 35.4% | 35.9% | 52.5% | 54.9% | 33.5% | 43% | 24.1% | 28.6% |
| O=S(=O)(c1ccc(N/N=C\c2ccccc2)cc1)c1ccc(N/N=C/c2ccccc2)cc1 | 88.7% | 54.7% | 87% | 81.4% | 66.6% | 55.7% | 74.7% | 70.8% | 63.4% | 75.6% | 76.5% | 73.7% | 64.9% | 88.3% | 59.4% | 57.4% | 67.7% | 88.7% | 82.4% |
| CN1CCCC1=Nc1ccccc1 | 111% | 98.1% | 80% | 107% | 94.7% | 96.9% | 104% | 91.4% | 96.6% | 96.6% | 114% | 103% | 95.5% | 92.2% | 107% | 115% | 94.6% | 105% | 101% |
| Nc1cc(N)c2cccnc2c1O | 83.7% | 87.4% | 104% | 64.2% | 68.3% | 80.7% | 62.9% | 43% | 42.3% | 73.6% | 98.2% | 83.2% | 55.5% | 56.5% | 86% | 54.3% | 35.3% | 2.91% (active) | 5.9% (active) |
| COC(=O)C1NC(=S)N(c2ccc(Cl)cc2)C1/C=C/c1ccccc1 (centres undefined) | 99.4% | 104% | 127% | 103% | 97.5% | 86.2% | 102% | 89.3% | 78.5% | 118% | 102% | 92.4% | 99.3% | 86.8% | 105% | 96.3% | 91.3% | 100% | 103% |
